# Experimental data from PubChem BioAssay (EPA / NIEHS).
# Records with an inconclusive call do not appear. Active and inactive are the calls of the source. Rule for the calls, unless noted: active = hit-call score of the fitted dose curve at least 0.9, where 1 is the maximum; inactive = score below 0.9.
# Key:
# [1] = CCTE_Mundy_HCI_Cortical_Synap_Neur_Matur_NeuriteSpotCountPerNeuron: CCTE's Synaptogenesis and Neurite Maturation Assay in rat cortical cells for Neurite Spot Count per Neuron Count, Mundy Lab (AID 2284215)
# Procedure, shortened: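 Rat primary cortical cells received AraC at DIV 5, then chemicals with a media change at DIV 7, and were fixed at DIV 12. Synaptophysin puncta on MAP2-stained neurites per neuron were counted by high-content imaging, fitted relative to DMSO.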
# [2] = CCTE_Mundy_HCI_Cortical_Synap_Neur_Matur_SynapseCount: CCTE's Synaptogenesis and Neurite Maturation Assay in rat cortical cells for Synapse Count, Mundy Lab (AID 2284218)
# Procedure, shortened: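 Primary rat cortical culture; AraC DIV 5 to arrest glia; compound + media change DIV 7; terminated DIV 12. PFA/Hoechst fix, anti-MAP2 + anti-synaptophysin immunostain; HCI synapse count/neuron; DMSO = baseline.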
# [3] = CCTE_Mundy_HCI_Cortical_Synap_Neur_Matur_NeuriteCount: CCTE's Synaptogenesis and Neurite Maturation Assay in rat cortical cells for Neurite Count, Mundy Lab (AID 2284222)
# Procedure, shortened: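 Rat primary cortical cells; AraC added at DIV 5, chemicals dosed with media change at DIV 7 through DIV 12. MAP2/synaptophysin/Hoechst immunostaining, high-content imaging of neurite number; fitted relative to DMSO.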
# [4] = CCTE_Mundy_HCI_Cortical_Synap_Neur_Matur_CellBodySpotCount: CCTE's Synaptogenesis and Neurite Maturation Assay in rat cortical cells for Cell Body Spot Count, Mundy Lab (AID 2284223)
# Procedure, shortened: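 Rat primary cortical cultures received AraC at DIV 5 to arrest glia, were dosed with chemical at DIV 7 with media change, and were fixed at DIV 12 (288.33 h). Synaptophysin puncta on MAP2-positive cell bodies per neuron were counted by high-content imaging versus DMSO.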
# [5] = CCTE_Mundy_HCI_hNP1_Pro_ResponderAvgInten: CCTE's Proliferation Assay in human neuroprogenitor cells, Mundy Lab (AID 2284224; active = hit-call score of the fitted dose curve at least 0.9, where 1 is the maximum;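 note: human neural progenitor cells hNP1 derived from WA09 embryonic stem cells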)
# Procedure, shortened: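 Human neuroprogenitors (hNP1, WA09 lineage) receive test chemical after 40 to 44 hours of attachment. A four-hour BrdU pulse begins twenty hours later, followed by fixation and high content imaging; signal is referenced to DMSO controls.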
# [6] = UKN2_HCS_IMR90_cell_viability: Viability Assessment in the University of Konstanz (UKN) Leist Lab Neural Crest Cell Migration Assay in human induced IMR90 Pluripotent Stem Cells (UKN2) (AID 2284233);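 note: viability of neural crest cells differentiated from IMR90 iPSC measured by calcein-AM fluorescence imaging; cells exposed to compound for 24 h after a 24 h migration phase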
# Procedure, shortened: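 iPSC-derived (IMR90) neural crest cells seeded around silicone stoppers on PLO/laminin/fibronectin; after 24 h migration in N2-S with EGF/FGF, chemical added for 24 h. Calcein-AM/Hoechst stained 30 min, high-content imaged; bidirectional fit versus DMSO.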
# [7] = CCTE_Mundy_HCI_Cortical_NOG_NeuronCount: CCTE's Neurite Outgrowth Assay in rat cortical cells for Neuron Count, Mundy Lab (AID 2284236; active = hit-call score of the fitted dose curve at least 0.9, where 1 is the maximum;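 note: neurons counted by imaging betaIII-tubulin and Hoechst stained cortical cells; cells exposed to compound for about 48 hours before fixation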)
# Procedure, shortened: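 Read-out: neuron number by high-content imaging of betaIII-tubulin (Alexa Fluor-488) and Hoechst-labelled rat primary cortical cells.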
# [8] = CCTE_Mundy_HCI_Cortical_NOG_BPCount: CCTE's Neurite Outgrowth Assay in rat cortical cells for Branch Point Count, Mundy Lab (AID 2284237);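 note: branch points counted about two days after chemical exposure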
# Procedure, shortened: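 Measured 50.33 h after dosing, this morphology endpoint uses rat primary cortical cultures labelled for betaIII-tubulin. Branch points are quantified by high-content imaging, with DMSO as negative control and baseline.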
# [9] = CCTE_Mundy_HCI_hNP1_Casp3_7: CCTE's Caspase-Glo 3/7 Assay in human neuroprogenitor cells for Apoptosis, Mundy Lab (AID 2284240)
# Procedure, shortened: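 Neuroepithelial-lineage stem cells from WA09 embryonic cells were treated with chemicals after 40–44 h of culture. Twenty-four hours later, caspase-3/7 activation was detected luminescently after a 30 min room-temperature reagent step, with DMSO as baseline.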
# [10] = CCTE_Mundy_HCI_hNP1_CellTiter: CCTE's Cell Titer-Glo 2 Assay in human neuroprogenitor cells for Viability, Mundy Lab (AID 2284241; active = hit-call score of the fitted dose curve at least 0.9, where 1 is the maximum)
# Procedure, shortened: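 Measures ATP content in human neural progenitors derived from WA09 embryonic cells. Read-out at 26.5 hours after dosing, with DMSO serving as the negative control and baseline.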
# [11] = CCTE_Mundy_HCI_Cortical_Synap_Neur_Matur_NeuronCount: CCTE's Synaptogenesis and Neurite Maturation Assay in rat cortical cells for Neuron Count, Mundy Lab (AID 2284242; active = hit-call score of the fitted dose curve at least 0.9, where 1 is the maximum;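 note: hits reduce neuron count versus DMSO baseline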)
# Procedure, shortened: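 Neuron number was scored by automated high-content imaging of Hoechst- and MAP2-labelled rat primary cortical cells. Glial growth was arrested with AraC at DIV 5, compounds were applied from DIV 7, and cultures ended at DIV 12.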
# [12] = IUF_NPC2c_oligodendrocyte_migration_120hr: Leibniz Research Institute for Environmental Medicine (IUF) 120-hour Neural Progenitor Cell Migration Assay for Oligodendrocyte Migration (NPC2c) (AID 2284297);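 note: O4-positive oligodendrocyte migration distance divided by radial glia migration distance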
# Procedure, shortened: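 Human fetal cortex-derived neural progenitor spheres (0.3 mm) were plated on poly-D-lysine/laminin in N2 differentiation medium and exposed to 7 concentrations for 120 h, with half-medium renewal at day 3. Oligodendrocyte migration distance was normalized to radial glia migration, relative to DMSO.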
# [13] = IUF_NPC2a_radial_glia_migration_120hr: Leibniz Research Institute for Environmental Medicine (IUF) 120-hour Neural Progenitor Cell Migration Assay for Radial Glia Migration (NPC2a) (AID 2284298)
# Procedure, shortened: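 Single 0.3 mm primary human fetal-cortex (GW 16-19) NPC spheres were plated on poly-D-lysine/laminin in N2 differentiation medium and exposed from day 0 for 120 h, half-medium refreshed day 3. Migration distance came from Hoechst nuclei-density imaging, relative to DMSO.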
# [14] = IUF_NPC2a_radial_glia_migration_72hr: Leibniz Research Institute for Environmental Medicine (IUF) 72-hour Neural Progenitor Cell Migration Assay for Radial Glia Migration (NPC2a) (AID 2284299)
# Procedure, shortened: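 Primary hNPC spheres, fetal brain GW 16-19, on PDL/laminin; DMEM/F12 3:1 + 1% N2. Compound dosed day 0, 7 conc. + SC, half-medium refresh day 3. 72 h brightfield, migration distance core-to-front (um), 4 directions averaged.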
# [15] = IUF_NPC2b_neuronal_migration_120hr: Leibniz Research Institute for Environmental Medicine (IUF) 120-hour Neural Progenitor Cell Migration Assay for Neuron Migration (NPC2b) (AID 2284300)
# Procedure, shortened: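 Primary human fetal cortex neural progenitor spheres (0.3 mm) plated on poly-D-lysine/laminin in N2 differentiation medium, exposed 120 h with half-medium refresh at day 3. TUBB3-stained neuron distance from sphere core, normalized to radial glia migration, versus DMSO.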
# [16] = IUF_NPC3_neuronal_differentiation_120hr: Leibniz Research Institute for Environmental Medicine (IUF) 120-hour Neuronal Differentiation Assay (NPC3) (AID 2284301)
# Procedure, shortened: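 Primary human fetal neural progenitor spheres (GW 16-19, 0.3 mm) plated on poly-D-lysine/laminin in N2 medium, exposed from day 0 for 120 h with half-medium refresh at day 3. TUBB3+ cells as percent of Hoechst nuclei in migration area; DMSO baseline.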
# [17] = IUF_NPC4_neurite_length_120hr: Leibniz Research Institute for Environmental Medicine (IUF) 120-hour Neuronal Morphology Assay for Neurite Length (NPC4) (AID 2284302)
# Procedure, shortened: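 Human fetal cortex (GW 16-19) neural progenitor spheres, 0.3 mm, were plated on poly-D-lysine/laminin in N2 differentiation medium and exposed from day 0 for 120 h, half-feeding at day 3. Mean TUBB3+ neurite length (µm) came from skeletonized images, relative to DMSO.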
# [18] = IUF_NPC5_oligodendrocyte_differentiation_120hr: Leibniz Research Institute for Environmental Medicine (IUF) 120-hour Oligodendrocyte Differentiation Assay (NPC5) (AID 2284304; active = hit-call score of the fitted dose curve at least 0.9, where 1 is the maximum;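 note: primary human fetal neural progenitor spheres plated to migrate and differentiate; share of O4-positive cells among Hoechst nuclei found by CNN image analysis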)
# Procedure, shortened: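 Primary human fetal (GW 16-19) neural progenitor spheres (0.3 mm) plated on poly-D-lysine/laminin in N2 differentiation medium, exposed from day 0 for 120 h with half-medium refresh at day 3; O4-positive cells as percent of Hoechst nuclei, CNN-identified, versus DMSO.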
# [19] = IUF_NPC4_neurite_area_120hr: Leibniz Research Institute for Environmental Medicine (IUF) 120-hour Neuronal Morphology Assay for Neurite Area (NPC4) (AID 2284305; active = hit-call score of the fitted dose curve at least 0.9, where 1 is the maximum)
# Procedure, shortened: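 Human fetal cortex-derived neural progenitor spheres (0.3 mm, GW 16-19) plated on poly-D-lysine/laminin in N2 differentiation medium and exposed from day 0 for 120 h across 7 concentrations plus solvent control. Neurite area is mean pixel area per TUBB3-positive neuron via skeletonization, analysed relative to DMSO.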
# [20] = IUF_NPC2-5_cytotoxicity_72hr: Cytotoxicity Assessment at 72 hours in the Leibniz Research Institute for Environmental Medicine (IUF) Neural Progenitor Cell Migration and Differentiation Assay for Cytotoxicity (NPC2-5) (AID 2284306; active = hit-call score of the fitted dose curve at least 0.9, where 1 is the maximum;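 note: LDH release into supernatant measured by resorufin fluorescence marking membrane damage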)
# Procedure, shortened: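 Human fetal (GW 16-19) neural progenitor spheres, 0.3 mm, plated on poly-D-lysine/laminin in N2 differentiation medium and exposed from day 0 to 7 concentrations plus solvent control (DMSO ≤0.1%). LDH-dependent resazurin-to-resorufin fluorescence in supernatant at 72 h.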
# [21] = IUF_NPC2-5_cytotoxicity_120hr: Cytotoxicity Assessment at 120 hours in the Leibniz Research Institute for Environmental Medicine (IUF) Neural Progenitor Cell Migration and Differentiation Assay (NPC2-5) (AID 2284307; active = hit-call score of the fitted dose curve at least 0.9, where 1 is the maximum)
# Procedure, shortened: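 Human fetal neural progenitor spheres (0.3 mm, GW 16-19 cortex) were plated on poly-D-lysine/laminin in N2 differentiation medium and exposed for 120 h, with half-medium refresh at day 3. LDH release into supernatant was read by resorufin fluorescence.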
# [22] = IUF_NPC2-5_cell_number_120hr: Cell Number Assessment at 120 hours in the Leibniz Research Institute for Environmental Medicine (IUF) Neural Progenitor Cell Migration and Differentiation Assay (NPC2-5) (AID 2284308);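 note: count of Hoechst-stained nuclei in migration zone around plated human neural progenitor spheres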
# Procedure, shortened: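 Primary human fetal neural progenitor spheres (GW 16-19, 0.3 mm) plated on poly-D-lysine/laminin in N2 differentiation medium, exposed from day 0 for 120 h with half-medium refresh at day 3; Hoechst-positive nuclei counted in migration area versus DMSO control.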
# [23] = IUF_NPC2-5_viability_120hr: Viability Assessment at 120 hours in the Leibniz Research Institute for Environmental Medicine (IUF) Neural Progenitor Cell Migration and Differentiation Assay (NPC2-5) (AID 2284312)
# Procedure, shortened: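 Human fetal (GW 16-19) neural progenitor spheres of 0.3 mm were plated on poly-D-lysine/laminin in N2 differentiation medium and exposed from day 0 for 120 h, with half-medium refresh at day 3. Viability was read as alamar blue resazurin-to-resorufin fluorescence against DMSO.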
# [24] = CCTE_Mundy_HCI_iCellGluta_NOG_NeuriteLength: CCTE's Neurite Outgrowth Assay in iCellGluta cells for Neurite Length, Mundy Lab (AID 2284318; active = hit-call score of the fitted dose curve at least 0.9, where 1 is the maximum)
# Procedure, shortened: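 Automated high-content imaging of betaIII-tubulin (Alexa Fluor-488) and Hoechst-stained cells gave neurite length, normalized to the DMSO baseline.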
# [25] = IUF_NPC1_cytotoxicity_72hr: Cytotoxicity Assessment at 72 hours in the Leibniz Research Institute for Environmental Medicine (IUF) Neural Progenitor Cell Proliferation Assay (NPC1) (AID 2284332; active = hit-call score of the fitted dose curve at least 0.9, where 1 is the maximum;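 note: rising LDH signal means more cytotoxicity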)
# Procedure, shortened: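 Spheres of primary human neural progenitors are plated one per well on day 0 in growth-factor medium and dosed at once. After three days at 37C, supernatant LDH is measured fluorimetrically via resazurin reduction.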
# [26] = CCTE_Mundy_HCI_iCellGluta_NOG_NeuronCount: CCTE's Neurite Outgrowth Assay in iCellGluta cells for Neuron Count, Mundy Lab (AID 2284340; active = hit-call score of the fitted dose curve at least 0.9, where 1 is the maximum;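 note: cells fixed about 48 h after compound addition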)
# Procedure, shortened: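 Neuron count read by automated high-content imaging of Hoechst 33342 and betaIII-tubulin/Alexa Fluor-488 labelling in human iPSC glutamatergic neurons. Activity fitted relative to DMSO.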
# [27] = CCTE_Mundy_HCI_iCellGluta_NOG_NeuriteCount: CCTE's Neurite Outgrowth Assay in iCellGluta cells for Neurite Count, Mundy Lab (AID 2284342; active = hit-call score of the fitted dose curve at least 0.9, where 1 is the maximum;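 note: chemical exposure about 48 hours starting 2 hours after plating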)
compound,measurement,setting,value
CC1(C)C(C=C(Cl)Cl)C1C(=O)O[C@H](C#N)c1cccc(Oc2ccccc2)c1 (some centres not stated),AC50,[1],10.8 µM (active)
same,AC50,[2],10.9 µM (active)
same,AC50,[3],12.3 µM (active)
same,AC50,[4],12 µM (active)
same,AC50,[5],23.3 µM (active)
same,outcome,[6],inactive
same,outcome,[7],inactive
same,AC50,[8],80 µM (active)
same,AC50,[9],29.3 µM (active)
same,outcome,[10],inactive
same,AC50,[11],10.1 µM (active)
same,outcome,[12],inactive
same,outcome,[13],inactive
same,outcome,[14],inactive
same,outcome,[15],inactive
same,AC50,[16],0.851 µM (active)
same,outcome,[17],inactive
same,AC50,[18],1.32 µM (active)
same,outcome,[19],inactive
same,outcome,[20],inactive
same,outcome,[21],inactive
same,outcome,[22],inactive
same,outcome,[23],inactive
same,outcome,[24],inactive
same,outcome,[25],inactive
same,outcome,[26],inactive
same,outcome,[27],inactive
